Measurements reported in PubChem BioAssay AID1159580 (chemical genetic matrix, 2015).
Screen size: about 5,500 compounds; about 2,000 (36%) were called active. About 18% were inconclusive and are not listed. Some of the results follow. A number with no mark means an inactive call. Cut-off read from the data, not from the text of the source: active = normalized growth mostly below about 0.91 (no sharp cut-off); inconclusive = no clear call, values can overlap the other calls; inactive = mostly above about 0.92.

Test: chemical genetic growth profiling, strain panel (AID 1159580);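 note: tested at 20 µM; growth read once vehicle control cultures reached saturation at 30 °C; 1 = growth at the plate median or of vehicle wells; lower values mean less growth of the strain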
Conditions: S. cerevisiae deletion strains, growth OD

SMILES: C[C@]12CCC3C(CC[C@H]4CC(=O)CC[C@]34C)C1CCC2=O (stereo partly specified)
- normalized growth (locus YJR066W, strain TOR1, active compounds read low): 0.881
- normalized growth (locus YKL009W, strain mrt4, active compounds read low): 0.906
- normalized growth (locus YKL068W, active compounds read low): 0.989
- normalized growth (locus YKL085W, strain MDH1 (second series), active compounds read low): 0.97
- normalized growth (locus YKL085W, strain MDH1, active compounds read low): 0.97
- normalized growth (locus YKL160W, strain elf1, active compounds read low): 0.95
- normalized growth (locus YKL190W, strain CNB1, active compounds read low): 0.98
- normalized growth (locus YKR001C, strain vps1, active compounds read low): 0.86 (active)
- normalized growth (locus YKR026C, strain gcn3, active compounds read low): 1.02
- normalized growth (locus YKR091W, strain srl3, active compounds read low): 1.03
- normalized growth (locus YLL001W, strain dnm1, active compounds read low): 0.942
- normalized growth (locus YLL026W, active compounds read low): 0.928 (active)
- normalized growth (locus YLL041C, strain sdh2, active compounds read low): 1.01
- normalized growth (locus YLR027C, strain aat2, active compounds read low): 0.875 (active)
- normalized growth (locus YLR039C, strain RIC1, active compounds read low): 0.504 (active)
- normalized growth (locus YLR058C, strain SHM2, active compounds read low): 0.958
- normalized growth (locus YLR102C, strain apc9, active compounds read low): 0.992
- normalized growth (locus YLR113W, strain HOG1, active compounds read low): 0.923
- normalized growth (locus YLR221C, strain rsa3, active compounds read low): 0.796 (active)
- normalized growth (locus YLR258W, strain gsy2, active compounds read low): 0.92
- normalized growth (locus YLR262C, strain YPT6 (second series), active compounds read low): 0.471 (active)
- normalized growth (locus YLR262C, strain YPT6, active compounds read low): 0.487 (active)
- normalized growth (locus YLR268W, strain sec22, active compounds read low): 0.927
- normalized growth (locus YLR320W, strain mms22, active compounds read low): 0.595 (active)
- normalized growth (locus YLR330W, strain CHS5, active compounds read low): 0.95
- normalized growth (locus YLR342W, strain FKS1 (second series), active compounds read low): 0.718 (active)
- normalized growth (locus YLR342W, strain FKS1, active compounds read low): 0.912
- normalized growth (locus YLR357W, strain rsc2, active compounds read low): 1.08
- normalized growth (locus YLR370C, strain arc18, active compounds read low): 0.972
- normalized growth (locus YLR371W, strain rom2, active compounds read low): 0.956
- normalized growth (locus YLR384C, strain iki3, active compounds read low): 1.04
- normalized growth (locus YLR418C, strain cdc73, active compounds read low): 0.701 (active)
- normalized growth (locus YML016C, strain PPZ1, active compounds read low): 0.988
- normalized growth (locus YML032C, strain rad52, active compounds read low): 0.82 (active)
- normalized growth (locus YML120C, strain ndi1, active compounds read low): 0.853 (active)
- normalized growth (locus YML124C, strain tub3, active compounds read low): 0.996
- normalized growth (locus YMR058W, strain fet3, active compounds read low): 0.872 (active)
- normalized growth (locus YMR078C, strain ctf18, active compounds read low): 0.966
- normalized growth (locus YMR125W, strain sto1, active compounds read low): 1.02
- normalized growth (locus YMR129W, active compounds read low): 0.929
- normalized growth (locus YMR205C, strain PFK2, active compounds read low): 0.726 (active)
- normalized growth (locus YMR223W, strain ubp8, active compounds read low): 0.864 (active)
- normalized growth (locus YMR231W, strain pep5, active compounds read low): 0.99
- normalized growth (locus YMR307W, strain GAS1, active compounds read low): 0.771
- normalized growth (locus YNL067W, strain RPL9B, active compounds read low): 0.985
- normalized growth (locus YNL071W, strain lat1, active compounds read low): 0.563 (active)
- normalized growth (locus YNL183C, strain NPR1, active compounds read low): 0.876
- normalized growth (locus YNL209W, strain ssb2, active compounds read low): 0.991
- normalized growth (locus YNL233W, strain BNI4, active compounds read low): 0.902
- normalized growth (locus YNL248C, strain rpa49, active compounds read low): 0.908
- normalized growth (locus YNL250W, strain rad50, active compounds read low): 0.894 (active)
- normalized growth (locus YNL271C, strain bni1, active compounds read low): 0.893 (active)
- normalized growth (locus YNL298W, strain CLA4, active compounds read low): 0.821 (active)
- normalized growth (locus YNL307C, strain MCK1, active compounds read low): 0.723 (active)
- normalized growth (locus YNL322C, strain KRE1 (second series), active compounds read low): 0.977
- normalized growth (locus YNL322C, strain KRE1, active compounds read low): 0.99
- normalized growth (locus YNR049C, strain mso1, active compounds read low): 1.02
- normalized growth (locus YNR052C, strain pop2, active compounds read low): 0.648 (active)
- normalized growth (locus YOL006C, strain TOP1, active compounds read low): 0.529 (active)
- normalized growth (locus YOL012C, strain htz1): 1.71
- normalized growth (locus YOL147C, strain pex11, active compounds read low): 0.975
- normalized growth (locus YOR001W, strain rrp6, active compounds read low): 0.833 (active)
- normalized growth (locus YOR061W, strain CKA2, active compounds read low): 0.923
- normalized growth (locus YOR069W, strain VPS5, active compounds read low): 1
- normalized growth (locus YOR070C, strain gyp1, active compounds read low): 0.946
- normalized growth (locus YOR080W, strain dia2, active compounds read low): 1.02
- normalized growth (locus YOR083W, strain WHI5, active compounds read low): 0.904
- normalized growth (locus YOR106W, strain vam3, active compounds read low): 0.766 (active)
- normalized growth (locus YOR136W, strain idh2, active compounds read low): 0.994
- normalized growth (locus YOR144C, strain elg1, active compounds read low): 0.954
- normalized growth (locus YOR184W, strain ser1, active compounds read low): 0.658 (active)
- normalized growth (locus YOR231W, strain MKK1, active compounds read low): 0.901
- normalized growth (locus YOR265W, strain rbl2, active compounds read low): 0.997
- normalized growth (locus YOR270C, strain vph1, active compounds read low): 0.634 (active)
- normalized growth (locus YOR290C, strain snf2, active compounds read low): 0.932
- normalized growth (locus YOR316C, strain cot1, active compounds read low): 0.981
- normalized growth (locus YPL051W, strain arl3, active compounds read low): 0.865 (active)
- normalized growth (locus YPL078C, strain atp4, active compounds read low): 0.886 (active)
- normalized growth (locus YPL106C, strain sse1, active compounds read low): 1.14
- normalized growth (locus YPL240C, strain hsp82, active compounds read low): 0.936
- normalized growth (locus YPL256C, strain CLN2, active compounds read low): 0.887
- normalized growth (locus YPR119W, strain clb2, active compounds read low): 1.01
- normalized growth (locus YPR141C, strain kar3, active compounds read low): 1
- normalized growth (locus YPR163C, strain tif3, active compounds read low): 0.884 (active)
- normalized growth (locus YPR167C, strain met16, active compounds read low): 0.921
- normalized growth (strain wtn01, active compounds read low): 0.944
